Measured values as given in ChEMBL document CHEMBL1961873, “Compounds: GSK PKIS; Assays: Nanosyn kinase panel” (2012).
Values joined by “and” are separate entries in the source; they are usually repeats but may differ in a detail not shown here. Equal values may be shown once.

How the values were obtained:
[1] = molecular target: Protein kinase C gamma type (Homo sapiens) (UniProt P05129); details: at 1 µM;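 also: each value is an averaged percent inhibition of the enzyme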
[2] = molecular target: T1, Protein kinase C iota type (Homo sapiens) (UniProt P41743); details: at 0.1 µM
T1 sequence (whole entry): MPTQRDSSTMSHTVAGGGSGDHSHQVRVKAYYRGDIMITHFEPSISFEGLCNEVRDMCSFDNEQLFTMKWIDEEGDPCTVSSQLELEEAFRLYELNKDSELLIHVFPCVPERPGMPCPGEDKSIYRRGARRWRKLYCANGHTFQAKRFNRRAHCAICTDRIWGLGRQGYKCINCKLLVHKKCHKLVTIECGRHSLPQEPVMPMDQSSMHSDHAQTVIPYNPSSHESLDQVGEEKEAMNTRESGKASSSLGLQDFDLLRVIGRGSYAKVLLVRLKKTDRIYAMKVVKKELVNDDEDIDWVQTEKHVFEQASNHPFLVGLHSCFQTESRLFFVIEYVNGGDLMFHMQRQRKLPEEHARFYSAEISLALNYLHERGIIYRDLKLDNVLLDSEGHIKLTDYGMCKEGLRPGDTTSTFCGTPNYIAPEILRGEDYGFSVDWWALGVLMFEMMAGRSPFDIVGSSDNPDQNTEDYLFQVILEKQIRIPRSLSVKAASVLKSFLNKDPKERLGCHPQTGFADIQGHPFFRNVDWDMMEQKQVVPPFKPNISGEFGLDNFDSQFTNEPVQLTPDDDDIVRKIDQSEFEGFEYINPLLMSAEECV

[3] = molecular target: T1, Protein kinase C iota type (Homo sapiens); details: at 1 µM
[4] = molecular target: Protein kinase C theta type (Homo sapiens) (UniProt Q04759); details: at 0.1 µM
[5] = molecular target: Protein kinase C theta type (Homo sapiens) (UniProt Q04759); details: at 1 µM
[6] = molecular target: Protein kinase C beta type (Homo sapiens) (UniProt P05771); details: at 0.1 µM
[7] = molecular target: Protein kinase C beta type (Homo sapiens) (UniProt P05771); details: at 1 µM
[8] = molecular target: T2, Serine/threonine-protein kinase D1 (Homo sapiens) (UniProt Q15139); details: at 0.1 µM
T2 sequence (whole entry): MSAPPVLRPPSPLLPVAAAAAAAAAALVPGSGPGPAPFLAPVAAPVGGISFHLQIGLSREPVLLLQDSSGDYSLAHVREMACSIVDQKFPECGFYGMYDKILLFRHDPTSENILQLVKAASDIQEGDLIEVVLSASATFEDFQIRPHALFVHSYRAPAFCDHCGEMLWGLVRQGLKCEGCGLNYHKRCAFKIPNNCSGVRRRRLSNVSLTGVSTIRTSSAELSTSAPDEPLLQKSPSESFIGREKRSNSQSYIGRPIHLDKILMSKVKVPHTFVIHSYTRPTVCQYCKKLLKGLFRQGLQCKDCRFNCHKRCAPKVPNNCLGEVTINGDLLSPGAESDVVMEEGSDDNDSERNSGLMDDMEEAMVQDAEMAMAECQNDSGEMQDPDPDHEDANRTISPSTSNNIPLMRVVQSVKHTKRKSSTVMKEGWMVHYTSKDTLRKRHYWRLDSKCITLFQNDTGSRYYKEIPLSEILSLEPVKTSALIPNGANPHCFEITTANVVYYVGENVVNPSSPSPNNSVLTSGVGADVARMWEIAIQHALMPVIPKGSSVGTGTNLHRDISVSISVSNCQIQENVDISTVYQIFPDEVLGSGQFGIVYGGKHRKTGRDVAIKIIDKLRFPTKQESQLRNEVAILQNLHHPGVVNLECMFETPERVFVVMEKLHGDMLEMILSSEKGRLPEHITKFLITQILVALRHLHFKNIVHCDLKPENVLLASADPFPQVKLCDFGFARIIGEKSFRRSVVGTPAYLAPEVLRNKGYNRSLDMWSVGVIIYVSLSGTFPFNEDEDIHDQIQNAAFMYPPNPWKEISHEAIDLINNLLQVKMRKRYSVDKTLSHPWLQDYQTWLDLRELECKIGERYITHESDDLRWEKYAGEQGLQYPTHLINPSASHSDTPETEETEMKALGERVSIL

[9] = molecular target: T2, Serine/threonine-protein kinase D1 (Homo sapiens); details: at 1 µM
[10] = molecular target: T3, Serine/threonine-protein kinase D2 (Homo sapiens) (UniProt Q9BZL6); details: at 0.1 µM
T3 sequence (whole entry): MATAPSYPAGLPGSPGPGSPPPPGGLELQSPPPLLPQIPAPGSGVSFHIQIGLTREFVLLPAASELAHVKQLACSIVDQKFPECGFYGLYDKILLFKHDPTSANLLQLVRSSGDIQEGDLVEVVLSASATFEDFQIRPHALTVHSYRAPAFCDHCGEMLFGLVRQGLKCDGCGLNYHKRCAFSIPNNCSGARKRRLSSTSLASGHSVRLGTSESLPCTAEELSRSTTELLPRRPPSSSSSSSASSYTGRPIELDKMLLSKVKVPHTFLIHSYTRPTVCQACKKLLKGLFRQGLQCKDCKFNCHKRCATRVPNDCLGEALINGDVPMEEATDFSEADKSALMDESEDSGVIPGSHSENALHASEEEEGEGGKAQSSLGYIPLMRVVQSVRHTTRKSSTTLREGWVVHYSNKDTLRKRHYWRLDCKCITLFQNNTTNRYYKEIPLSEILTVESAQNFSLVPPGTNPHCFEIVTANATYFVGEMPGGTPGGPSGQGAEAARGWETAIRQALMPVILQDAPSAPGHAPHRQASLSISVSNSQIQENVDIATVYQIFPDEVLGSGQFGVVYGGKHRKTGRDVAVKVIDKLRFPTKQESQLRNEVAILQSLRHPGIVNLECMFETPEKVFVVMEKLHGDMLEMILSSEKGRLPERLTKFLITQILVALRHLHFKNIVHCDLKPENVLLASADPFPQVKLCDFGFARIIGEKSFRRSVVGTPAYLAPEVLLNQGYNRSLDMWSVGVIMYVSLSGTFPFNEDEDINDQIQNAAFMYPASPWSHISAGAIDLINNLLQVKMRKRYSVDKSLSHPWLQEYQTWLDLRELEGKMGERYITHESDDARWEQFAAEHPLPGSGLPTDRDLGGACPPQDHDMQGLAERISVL

[11] = molecular target: T3, Serine/threonine-protein kinase D2 (Homo sapiens); details: at 1 µM
[12] = molecular target: T4, Serine/threonine-protein kinase D3 (Homo sapiens) (UniProt O94806); details: at 0.1 µM
T4 sequence (whole entry): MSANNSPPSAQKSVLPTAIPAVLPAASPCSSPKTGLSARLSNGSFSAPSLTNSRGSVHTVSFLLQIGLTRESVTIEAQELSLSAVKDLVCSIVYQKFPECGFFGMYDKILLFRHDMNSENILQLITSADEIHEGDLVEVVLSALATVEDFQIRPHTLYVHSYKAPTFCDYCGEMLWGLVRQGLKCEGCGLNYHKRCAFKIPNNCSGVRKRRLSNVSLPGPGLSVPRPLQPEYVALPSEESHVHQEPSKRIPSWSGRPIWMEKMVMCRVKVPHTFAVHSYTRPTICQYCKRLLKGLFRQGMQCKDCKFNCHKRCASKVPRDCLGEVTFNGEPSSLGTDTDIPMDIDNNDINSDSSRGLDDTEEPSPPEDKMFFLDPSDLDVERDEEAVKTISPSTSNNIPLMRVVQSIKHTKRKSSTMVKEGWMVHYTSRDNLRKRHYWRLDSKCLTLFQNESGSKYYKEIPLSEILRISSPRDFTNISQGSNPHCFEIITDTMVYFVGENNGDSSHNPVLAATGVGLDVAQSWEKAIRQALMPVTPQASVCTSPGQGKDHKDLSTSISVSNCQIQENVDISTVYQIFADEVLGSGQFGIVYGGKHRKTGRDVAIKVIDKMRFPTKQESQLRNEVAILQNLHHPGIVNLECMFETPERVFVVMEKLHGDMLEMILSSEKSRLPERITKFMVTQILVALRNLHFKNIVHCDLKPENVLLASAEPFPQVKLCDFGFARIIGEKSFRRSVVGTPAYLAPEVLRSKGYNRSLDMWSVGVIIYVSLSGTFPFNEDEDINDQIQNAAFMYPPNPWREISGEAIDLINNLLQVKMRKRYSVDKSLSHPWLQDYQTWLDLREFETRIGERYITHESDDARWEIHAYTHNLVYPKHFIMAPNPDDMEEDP

[13] = molecular target: T4, Serine/threonine-protein kinase D3 (Homo sapiens); details: at 1 µM
[14] = molecular target: T5, cGMP-dependent protein kinase 1 (Homo sapiens) (UniProt Q13976); details: at 0.1 µM
T5 sequence (whole entry): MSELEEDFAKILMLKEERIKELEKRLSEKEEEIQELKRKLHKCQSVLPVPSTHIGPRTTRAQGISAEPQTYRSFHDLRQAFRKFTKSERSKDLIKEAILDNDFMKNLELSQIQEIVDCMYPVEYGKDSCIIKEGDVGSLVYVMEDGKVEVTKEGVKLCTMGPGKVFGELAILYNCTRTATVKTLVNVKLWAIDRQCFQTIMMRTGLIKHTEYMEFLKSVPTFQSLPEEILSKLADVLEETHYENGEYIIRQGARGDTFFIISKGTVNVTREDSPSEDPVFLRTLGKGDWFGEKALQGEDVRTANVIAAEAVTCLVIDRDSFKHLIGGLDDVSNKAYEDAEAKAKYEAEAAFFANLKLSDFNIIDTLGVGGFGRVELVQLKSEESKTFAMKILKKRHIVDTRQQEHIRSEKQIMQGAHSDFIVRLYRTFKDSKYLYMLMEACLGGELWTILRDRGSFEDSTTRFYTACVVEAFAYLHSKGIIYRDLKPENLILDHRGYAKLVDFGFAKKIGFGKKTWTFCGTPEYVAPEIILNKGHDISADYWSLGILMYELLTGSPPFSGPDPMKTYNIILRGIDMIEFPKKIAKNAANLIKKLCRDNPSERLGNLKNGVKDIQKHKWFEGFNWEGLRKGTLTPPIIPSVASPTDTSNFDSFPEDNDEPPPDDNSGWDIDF

[15] = molecular target: T5, cGMP-dependent protein kinase 1 (Homo sapiens); details: at 1 µM
[16] = molecular target: T6, cGMP-dependent protein kinase 2 (Homo sapiens) (UniProt Q13237); details: at 0.1 µM
T6 sequence (whole entry): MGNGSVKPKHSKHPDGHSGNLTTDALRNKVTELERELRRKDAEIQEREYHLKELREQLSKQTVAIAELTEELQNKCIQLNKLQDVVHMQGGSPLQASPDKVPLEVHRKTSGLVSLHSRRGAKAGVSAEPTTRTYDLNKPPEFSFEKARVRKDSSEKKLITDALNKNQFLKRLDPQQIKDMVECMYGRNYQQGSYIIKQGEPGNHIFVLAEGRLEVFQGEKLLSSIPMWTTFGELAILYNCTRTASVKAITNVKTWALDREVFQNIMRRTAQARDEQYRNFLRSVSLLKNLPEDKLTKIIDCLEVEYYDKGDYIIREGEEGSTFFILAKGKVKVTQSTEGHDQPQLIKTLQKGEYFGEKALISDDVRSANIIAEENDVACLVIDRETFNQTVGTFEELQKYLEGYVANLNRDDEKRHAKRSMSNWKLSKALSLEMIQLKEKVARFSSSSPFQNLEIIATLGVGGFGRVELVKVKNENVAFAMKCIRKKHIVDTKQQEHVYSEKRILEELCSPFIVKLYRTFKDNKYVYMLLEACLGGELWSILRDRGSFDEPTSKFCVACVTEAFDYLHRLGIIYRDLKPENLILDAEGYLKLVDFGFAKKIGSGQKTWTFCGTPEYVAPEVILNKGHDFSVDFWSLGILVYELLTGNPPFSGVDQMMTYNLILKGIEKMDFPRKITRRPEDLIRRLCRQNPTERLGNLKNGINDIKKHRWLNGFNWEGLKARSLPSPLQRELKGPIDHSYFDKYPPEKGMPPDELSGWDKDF

[17] = molecular target: T6, cGMP-dependent protein kinase 2 (Homo sapiens); details: at 1 µM
[18] = molecular target: T7, cAMP-dependent protein kinase catalytic subunit PRKX (Homo sapiens) (UniProt P51817); details: at 0.1 µM
T7 sequence (whole entry): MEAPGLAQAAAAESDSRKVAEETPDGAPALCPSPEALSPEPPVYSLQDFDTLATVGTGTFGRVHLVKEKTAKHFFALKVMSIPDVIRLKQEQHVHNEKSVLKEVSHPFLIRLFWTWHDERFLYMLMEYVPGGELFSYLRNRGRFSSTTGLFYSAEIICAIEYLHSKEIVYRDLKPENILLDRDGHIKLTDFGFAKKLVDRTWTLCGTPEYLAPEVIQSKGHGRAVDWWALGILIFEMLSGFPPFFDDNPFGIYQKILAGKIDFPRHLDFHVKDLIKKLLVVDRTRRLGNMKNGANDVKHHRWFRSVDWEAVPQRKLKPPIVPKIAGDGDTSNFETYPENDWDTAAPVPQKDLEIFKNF

[19] = molecular target: T7, cAMP-dependent protein kinase catalytic subunit PRKX (Homo sapiens); details: at 1 µM
[20] = molecular target: Rho-associated protein kinase 1 (Homo sapiens) (UniProt Q13464); details: at 0.1 µM;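 also: values are mean percent inhibition of ROCK1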
Sequence of Rho-associated protein kinase 1 (Homo sapiens) (Q13464 2-1354 limits assumed): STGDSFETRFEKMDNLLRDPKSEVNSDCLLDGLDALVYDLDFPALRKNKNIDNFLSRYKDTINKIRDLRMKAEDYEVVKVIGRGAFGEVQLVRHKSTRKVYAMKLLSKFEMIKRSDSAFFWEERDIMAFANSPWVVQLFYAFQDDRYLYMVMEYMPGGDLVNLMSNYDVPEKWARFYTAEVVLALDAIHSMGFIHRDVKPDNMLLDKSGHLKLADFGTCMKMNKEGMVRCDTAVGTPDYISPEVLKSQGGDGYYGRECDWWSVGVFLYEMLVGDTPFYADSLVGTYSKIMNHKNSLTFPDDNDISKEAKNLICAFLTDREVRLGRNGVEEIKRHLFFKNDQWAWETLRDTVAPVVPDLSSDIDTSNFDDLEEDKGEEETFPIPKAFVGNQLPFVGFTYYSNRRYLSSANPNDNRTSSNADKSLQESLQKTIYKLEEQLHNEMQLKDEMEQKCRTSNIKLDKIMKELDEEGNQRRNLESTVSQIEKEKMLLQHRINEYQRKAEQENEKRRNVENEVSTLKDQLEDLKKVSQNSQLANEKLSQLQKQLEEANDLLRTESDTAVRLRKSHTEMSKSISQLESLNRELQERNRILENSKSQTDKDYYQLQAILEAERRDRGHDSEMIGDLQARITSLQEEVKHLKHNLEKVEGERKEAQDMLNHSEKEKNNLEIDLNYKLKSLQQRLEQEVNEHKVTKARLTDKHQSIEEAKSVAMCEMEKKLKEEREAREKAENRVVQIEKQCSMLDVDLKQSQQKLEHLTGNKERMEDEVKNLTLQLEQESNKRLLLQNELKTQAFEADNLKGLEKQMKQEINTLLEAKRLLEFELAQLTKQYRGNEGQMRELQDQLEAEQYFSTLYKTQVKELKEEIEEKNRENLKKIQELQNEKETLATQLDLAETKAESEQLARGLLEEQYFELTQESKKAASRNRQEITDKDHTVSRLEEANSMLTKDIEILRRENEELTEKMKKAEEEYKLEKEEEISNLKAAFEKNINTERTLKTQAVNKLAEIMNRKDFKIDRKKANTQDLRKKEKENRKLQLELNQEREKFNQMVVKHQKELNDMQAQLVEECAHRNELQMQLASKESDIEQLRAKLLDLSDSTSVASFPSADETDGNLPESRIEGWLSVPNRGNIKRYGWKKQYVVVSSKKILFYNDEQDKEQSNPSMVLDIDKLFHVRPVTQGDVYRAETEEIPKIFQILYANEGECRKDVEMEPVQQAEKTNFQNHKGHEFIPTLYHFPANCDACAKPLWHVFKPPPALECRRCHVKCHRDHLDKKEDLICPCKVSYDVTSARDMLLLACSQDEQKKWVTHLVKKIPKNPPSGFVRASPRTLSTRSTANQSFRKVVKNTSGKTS

Sequence of Protein kinase C beta type (Homo sapiens) (P05771 2-671 limits assumed): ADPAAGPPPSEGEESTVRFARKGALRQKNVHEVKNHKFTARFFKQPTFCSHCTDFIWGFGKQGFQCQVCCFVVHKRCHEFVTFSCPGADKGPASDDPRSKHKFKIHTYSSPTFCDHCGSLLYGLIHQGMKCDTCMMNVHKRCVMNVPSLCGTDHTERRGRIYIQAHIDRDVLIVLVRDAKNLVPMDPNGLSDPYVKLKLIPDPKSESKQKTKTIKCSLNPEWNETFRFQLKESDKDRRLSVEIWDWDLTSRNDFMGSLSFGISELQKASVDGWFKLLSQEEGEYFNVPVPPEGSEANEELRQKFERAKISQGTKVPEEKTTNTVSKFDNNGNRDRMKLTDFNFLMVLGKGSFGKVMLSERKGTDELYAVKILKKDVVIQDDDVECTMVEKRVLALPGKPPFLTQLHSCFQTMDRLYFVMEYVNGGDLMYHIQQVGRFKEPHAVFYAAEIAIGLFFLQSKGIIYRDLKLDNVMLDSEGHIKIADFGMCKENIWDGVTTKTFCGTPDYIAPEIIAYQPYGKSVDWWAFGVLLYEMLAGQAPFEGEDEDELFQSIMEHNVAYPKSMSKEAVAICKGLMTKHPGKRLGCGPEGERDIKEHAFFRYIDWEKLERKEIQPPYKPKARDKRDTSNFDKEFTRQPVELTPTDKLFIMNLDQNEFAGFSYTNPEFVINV
Sequence of Protein kinase C theta type (Homo sapiens) (Q04759 whole entry, looked up): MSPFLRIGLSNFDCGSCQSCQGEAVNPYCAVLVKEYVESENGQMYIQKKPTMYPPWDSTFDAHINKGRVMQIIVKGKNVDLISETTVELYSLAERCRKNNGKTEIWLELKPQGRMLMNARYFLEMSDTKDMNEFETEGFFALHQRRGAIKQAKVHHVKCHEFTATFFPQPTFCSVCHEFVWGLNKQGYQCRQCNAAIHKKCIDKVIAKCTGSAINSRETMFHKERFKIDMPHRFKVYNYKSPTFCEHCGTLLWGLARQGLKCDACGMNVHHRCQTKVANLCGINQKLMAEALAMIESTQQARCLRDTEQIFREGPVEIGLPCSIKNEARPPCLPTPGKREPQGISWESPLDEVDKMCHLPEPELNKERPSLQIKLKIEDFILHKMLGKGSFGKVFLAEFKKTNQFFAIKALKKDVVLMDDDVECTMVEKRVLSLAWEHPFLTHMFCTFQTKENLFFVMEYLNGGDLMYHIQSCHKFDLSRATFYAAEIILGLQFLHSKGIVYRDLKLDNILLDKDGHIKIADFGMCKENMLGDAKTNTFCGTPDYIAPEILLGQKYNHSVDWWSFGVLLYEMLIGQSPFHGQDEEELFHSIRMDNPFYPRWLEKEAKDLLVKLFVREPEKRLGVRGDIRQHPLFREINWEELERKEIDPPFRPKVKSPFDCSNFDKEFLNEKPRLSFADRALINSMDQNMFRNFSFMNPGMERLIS

Structure (SMILES)	inhibition [1]	inhibition [2]	inhibition [3]	inhibition [4]	inhibition [5]	inhibition [6]	inhibition [7]	inhibition [8]	inhibition [9]	inhibition [10]	inhibition [11]	inhibition [12]	inhibition [13]	inhibition [14]	inhibition [15]	inhibition [16]	inhibition [17]	inhibition [18]	inhibition [19]	inhibition [20]
Nc1nccc(-c2c(-c3ccc(F)cc3)ncn2C2CCNCC2)n1	8.84% and 8.7%	-1.01% and 0.25%	0.48% and 1.35%	-1.64% and -0.14%	-0.41% and 0.45%	3.39% and 5.75%	28.4% and 33.6%	-0.71% and 3.19%	26.6% and 34.1%	-0.79% and 3.35%	29.1% and 38.3%	-2.12% and 2.32%	17.6% and 25.6%	-1.2% and -1.11%	-1.21% and 1.73%	-2.2% and 1.13%	3.3% and 1.57%	-1.45% and 1.45%	-1.91% and 2.45%	-0.99% and 1.19%
CCCNc1cccc(-n2ncc3c(N/N=C/c4ccncc4)ncnc32)c1	5.49%	3.86%	12.5%	1.36%	2.98%	3.39%	3.89%	2.19%	1.22%	-2.37%	1.21%	0.66%	0.02%	0.73%	2.57%	2.7%	4.72%	2.18%	4.42%	2.35%
O=C(O[C@H]1CN[C@H](C#Cc2cc3ncnc(Nc4ccc5c(ccn5Cc5cc(F)ccc5F)c4)c3s2)C1)N1CCOCC1	3.05%	2.82%	3.06%	1.84%	0.91%	1.75%	0.99%	3.66%	6.58%	4.5%	5.35%	5.21%	6.35%	2.6%	3.55%	2.56%	3.72%	2.19%	2.67%	0.77%
